For six compounds, cell viability results are on record in the supplement of paper PMC10981050.

SMILES strings stand for the structures. Values joined by “and” are separate entries in the source; they are usually repeats but may differ in a detail not shown here. Equal values may be shown once.

Holding throughout (assay): cell viability relative to vehicle control; higher = less cytotoxic
Settings in all cases: 10 µM

In one test the test system is K562. In short, it runs like this: (§1)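 Four leukaemia lines, as CRISPR-edited mutant clones and isogenic wild-type clones, were tested against Selleck bioactive, kinase and epigenetic probe libraries after removal of identity-inconsistent compounds. Cells were exposed to a single 10 µM dose for 48 h, and CellTiter-Glo luminescence was then read. Viability was calculated relative to the on-plate vehicle control.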

In another test the test system is MARIMO. The method in brief: as §1
For a further test, the system named is MOLM14. The method in brief: as §1
The test system of another test is OCI-AML2. The method in brief: as §1

The cell viability is a read-out of living cells in per cent, often relative to untreated cells. With `C[C@@H](Oc1ccc2[nH]nc(/C=C/c3cnn(CCO)c3)c2c1)c1c(Cl)cncc1Cl`, the cell viability in the test with K562 (SRSF2 genotype: SRSF2 P95H/wt) was 36.1% and 35.5%; in the test with K562 (SRSF2 genotype: SRSF2 wt/wt), 30.1%; in the test on MARIMO (SRSF2 genotype: SRSF2 P95H/wt), 6.39%; with MARIMO (SRSF2 genotype: SRSF2 wt/wt), 5.47%; in the test with MOLM14 (SRSF2 genotype: SRSF2 P95H/wt), 0.8%; with MOLM14 (SRSF2 genotype: SRSF2 wt/wt), 0.16%. The cell viability in the test with OCI-AML2 (SRSF2 genotype: P95H/wt) is 0.48%; in the test with OCI-AML2 (SRSF2 genotype: wt/wt), 4.14%.

As for `COc1cc2c(cc1OC)CN(C(=O)/C=C/c1c(-c3ccccc3)n(C)c3ncccc13)CC2`, the cell viability in the test with K562 (SRSF2 genotype: SRSF2 P95H/wt) is 63.9% and 81.1%; in the test on K562 (SRSF2 genotype: SRSF2 wt/wt), 71.3%; in the test on MARIMO (SRSF2 genotype: SRSF2 P95H/wt), 69.1%; in the test with MARIMO (SRSF2 genotype: SRSF2 wt/wt), 70.5%; in the test on MOLM14 (SRSF2 genotype: SRSF2 P95H/wt), 47.7%; in the test with MOLM14 (SRSF2 genotype: SRSF2 wt/wt), 44.2%. The values for the cell viability in the test on OCI-AML2 (SRSF2 genotype: P95H/wt) and in the test with OCI-AML2 (SRSF2 genotype: wt/wt) were 51.6% and 49%, respectively.

As to `C=C1C2CCC(C2)C1(C)CCC=C(C)CO` (stereo not drawn) [Santalol], the cell viability with K562 (SRSF2 genotype: SRSF2 P95H/wt) was 106% and 103%; in the test on K562 (SRSF2 genotype: SRSF2 wt/wt) it was 98.6%; in the test on MARIMO (SRSF2 genotype: SRSF2 P95H/wt), 105%; in the test with MARIMO (SRSF2 genotype: SRSF2 wt/wt) it was 94.3%; in the test on MOLM14 (SRSF2 genotype: SRSF2 P95H/wt) it was 106%; in the test on MOLM14 (SRSF2 genotype: SRSF2 wt/wt) it was 104%. For the same compound, the cell viability came to 102% in the test with OCI-AML2 (SRSF2 genotype: P95H/wt) and 101% in the test with OCI-AML2 (SRSF2 genotype: wt/wt).

With `CC(C)c1cc(-c2n[nH]c(=O)n2-c2ccc3c(ccn3C)c2)c(O)cc1O` [Ganetespib (STA-9090)], the cell viability is 21.6% and 26.6% in the test with K562 (SRSF2 genotype: SRSF2 P95H/wt); 28.1% with K562 (SRSF2 genotype: SRSF2 wt/wt); 31.8% in the test on MARIMO (SRSF2 genotype: SRSF2 P95H/wt); 27% in the test with MARIMO (SRSF2 genotype: SRSF2 wt/wt); 2.31% with MOLM14 (SRSF2 genotype: SRSF2 P95H/wt); 2.65% in the test on MOLM14 (SRSF2 genotype: SRSF2 wt/wt). In addition, the cell viability with OCI-AML2 (SRSF2 genotype: P95H/wt) turned out to be 19.4%; in the test on OCI-AML2 (SRSF2 genotype: wt/wt) it was 21.1%.

For `COC(=O)N[C@H](C(=O)N1CC2(CC2)C[C@H]1c1nc(-c2ccc3c(c2)C(F)(F)c2cc(-c4ccc5[nH]c([C@@H]6[C@H]7CC[C@H](C7)N6C(=O)[C@@H](NC(=O)OC)C(C)C)nc5c4)ccc2-3)c[nH]1)C(C)C` [Ledipasvir (GS5885)], the cell viability with K562 (SRSF2 genotype: SRSF2 P95H/wt) is 84.9% and 87.8%; in the test with K562 (SRSF2 genotype: SRSF2 wt/wt) it was 84.3%; in the test with MARIMO (SRSF2 genotype: SRSF2 P95H/wt) it was 86.4%; with MARIMO (SRSF2 genotype: SRSF2 wt/wt), 90.2%; with MOLM14 (SRSF2 genotype: SRSF2 P95H/wt) it was 73.7%; in the test with MOLM14 (SRSF2 genotype: SRSF2 wt/wt) it was 84.3%. Further, the cell viability in the test on OCI-AML2 (SRSF2 genotype: P95H/wt) stood at 87.9%; with OCI-AML2 (SRSF2 genotype: wt/wt), 91.8%.

With `C[C@]12CC[C@@H]3c4ccc(O)cc4CC[C@H]3[C@@H]1CCC2=O` [Estrone], the cell viability was 100% and 92.7% in the test with K562 (SRSF2 genotype: SRSF2 P95H/wt); 103% with K562 (SRSF2 genotype: SRSF2 wt/wt); 94.5% in the test with MARIMO (SRSF2 genotype: SRSF2 P95H/wt); 96.6% in the test on MARIMO (SRSF2 genotype: SRSF2 wt/wt); 101% in the test on MOLM14 (SRSF2 genotype: SRSF2 P95H/wt); 99.1% in the test on MOLM14 (SRSF2 genotype: SRSF2 wt/wt). The cell viability with OCI-AML2 (SRSF2 genotype: P95H/wt) was 101%; with OCI-AML2 (SRSF2 genotype: wt/wt), 113%.
